Compound activity (PubChem BioAssay)
HCMV inh – qHTS Assay for inhibitors of the human cytomegalovirus (HCMV) | activity change, negative = inhibition, % at 57.5 µM | HFF cells, HCMV-luciferase reporter, 72 h; active compounds read low | 410,000 compounds, 4.5% hits; in the data active = activity change below about -60%; inconclusive = no clear call, values can overlap the other calls; inactive = above about -39%; also: % is scaled to controls: 0 for no effect and ±100 for the full control effect
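Two compound doses tested in HFFs infected with HCMV-luciferase, MOI 1 PFU/cell, 72 h at 37C. Lysate luminescence read with OneGlo; data normalized against buffer-only and 10uM Salinomycin inhibitor controls.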
MARV entry inh – qHTS for inhibitors of binding or entry into cells for Marburg Virus. Potency, µM (doses to about 37.8 µM), for inactives: top-dose activity change, negative = inhibition, hits mostly inhibitors. 300,000 compounds, 1.8% hits. Marburg virus pseudotyped entry inhibition, cell reporter. AID 540276, 2011; calls by dose curve; tested in HEK293 cells; also: potency is read from the fitted curve at half-maximal effect; % is scaled to controls: 0 for no effect and ±100 for the full control effect
HCV inh – qHTS Assay for Inhibitors of Hepatitis C Virus (HCV); 340,000 compounds, 3.4% hits; Huh7.5.1 HCVcc-Cre infection, luciferase reporter, 44 h; Potency, µM (highest dose often 41.8 µM), for the others: at the top dose activity change, negative = inhibition, most hits filed as inhibitors; active = well fitted inhibition curve with a large enough effect; inconclusive = small, poorly fitted or top-dose-only effect, or another doubt; inactive = no such curve, though single readings can be large or run the other way; also: potency is read from the fitted curve at half-maximal effect; % is scaled to controls: 0 for no effect and ±100 for the full control effect
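Compounds are dispensed onto cells plated 4 h earlier at 1,000 per well, with HCVcc-Cre virus (about 0.5 moi) added next. Following 44 h of culture, luminescent signal is measured for 15 sec after 15 min with substrate at room temperature.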
SARS PLpro yeast – qHTS of Yeast-based Assay for SARS-CoV PLP | S. cerevisiae expressing SARS-CoV PLpro, growth rescue | Potency, µM (doses to about 32.9 µM), for inactives: at the highest dose activity, positive = growth rescue, most hits filed as activators | 330,000 compounds, 0.19% hits | AID 485353, 2010; calls by dose curve; also: potency is read from the fitted curve at half-maximal effect; 0% is about no effect; nearly all actives have a fitted effect of over 55% in size
LASV entry inh – qHTS for Inhibitors of binding or entry into cells for Lassa Virus | 300,000 compounds, 1.2% hits | Lassa virus pseudotype entry inhibition, cell reporter | Potency, µM (highest dose often 37.9 µM), inactives show at the highest dose activity change, negative = inhibition, most hits filed as inhibitors; calls by dose curve; tested in HEK293 cells; also: potency is read from the fitted curve at half-maximal effect; % is scaled to controls: 0 for no effect and ±100 for the full control effect; nearly all actives have a fitted effect of over 50% in size
FMDV antiviral – High Throughput Screening for Foot and Mouth Disease Virus Antivirals. AID 1159524, 2015. FMDV antiviral cell-based qHTS. Potency, µM (top dose mostly 57.9 µM), without a hit: top-dose activity change, negative = inhibition, hits mostly inhibitors. 410,000 compounds, 1.2% hits; calls by dose curve; tested in HEK293T cells; also: read-out not given here; potency is read from the fitted curve at half-maximal effect; % is scaled to controls: 0 for no effect and ±100 for the full control effect; nearly all actives have a fitted effect of over 45% in size
* hit, by the source's call; ? = inconclusive; · = no result shown; ! = repeats disagree; [ ] = another dose, or the depositor's remark. Compounds with a hit are over-represented: about 8% of the library has one in this group of screens.

SMILES | HCMV inh | MARV entry inh | HCV inh | SARS PLpro yeast | LASV entry inh | FMDV antiviral
Nc1ccc(Oc2ccc([N+](=O)[O-])cc2[N+](=O)[O-])cc1 | ? | -23% | -19% | -3% | -10% | -20%
Cc1nc2c(cc1C(=O)N/N=C/c1ccc(O)c(O)c1)c(=O)n(C)c(=O)n2C | -74* | 25% | ? | 18% | 1% | -25%
COc1ccc(N(C(=O)CNS(=O)(=O)c2ccccc2)C(C(=O)NCc2ccco2)C(C)C)cc1 (stereo not given) | 16 | -17%[46.1 µM] | 9% | 0% | -10%[46.1 µM] | -18%
Cc1ccc(Nc2nc(NCc3ccco3)c3ccccc3n2)cc1 | -82* | ? | 3.5µM* | -7% | 2.8µM* | -42%
Cc1cccc(C(=O)N2CCC(=O)N(C(COCc3cccc(Cl)c3)Cc3ccccc3)CC2)c1 (stereo not given) | 15 | -8% | 4%[8.37 µM] | 9% | 8.2µM* | 47%
CC(C)(C)NC(=O)C1CCN(c2nc3ccccc3nc2C(F)(F)F)CC1 | -5 | · | · | · | 0%[46.1 µM] | -5%
O=C(Nc1cc(Cl)cc(Cl)c1)c1cccc(OC(F)F)c1 | -75* | -12% | ? | -46% | -14% | 40µM*
Cc1cc(C)c(C#N)c(Sc2nc(C)c([N+](=O)[O-])c(C)c2C#N)n1 | -38 | · | · | · | · | 22µM*
O=C(C(c1ccccc1)c1ccccc1)N1CCCc2ccccc21 | -11 | 14µM* | -17% | -26% | -20% | -7%
O=C(Nc1cc(Cl)ccc1-n1cncn1)c1ccco1 | 33 | · | -15% | · | · | -7%
COc1ccc(C2=Nn3c(nnc3-c3ccccc3Cl)SC2)cc1OCC1CC1 | -66* | · | · | 1% | · | -15%
CCOC(=O)c1ccc(NC(=O)c2ccc(OC(C)C)c(OC)c2)cc1 | 14 | ? | ? | -1% | -34% | 40µM*
CCC(Sc1n[nH]c(=O)[nH]c1=O)C(=O)OCc1ccccc1 (stereo not given) | -37 | 10% | 10% | 13% | 12% | 1.8µM*
Oc1ccc(N=Nc2n[nH]c(-c3ccccc3)n2)cc1 | 42 | ? | 0% | -11% | ? | -18%
Cc1ccc(/C=N/n2c(-c3ccc(Cl)cc3)n[nH]c2=S)s1 | -23 | ? | 5% | 1% | ? | 37%
COc1ccccc1-c1csc2ncnc(Sc3nnnn3C)c12 | -74* | · | · | -1% | · | ?
COc1ccc2c(c1)CC/C=C(/C)CC(CO)O2 (stereo not given) | 0 | · | · | · | · | ·
COc1ccc(-c2cc3ccccc3n2CC(O)CNCCO)cc1 (stereo not given) | -7 | ? | -1% | 5% | -19% | -24%
Cc1cc(CSc2ccccc2)ccc1NC(=O)c1ccc(Cl)c([N+](=O)[O-])c1 | ? | 26%[46.1 µM] | 7.9µM* | 0% | -3% | -27%
Oc1cc2c(cc1O)[C@@H]1c3ccc(O)c(O)c3OC[C@]1(O)C2 | · | ? | · | · | · | -17%
CCCCCCCSc1cc(OC)c(CCNC)cc1OC | -99* | ? | ? | -10% | ? | 0%
O=C(c1cc2nc(-c3cccs3)cc(C(F)(F)F)n2n1)N1CCCc2ccccc21 | ? | ? | 10µM* | -6% | ? | 0%
CCOC(=O)c1cccn1C1C(=O)N(Cc2ccc(Cl)nc2)c2ccc(Cl)cc21 (stereo not given) | -27 | · | · | · | · | ·
Cc1ccc2c(c1)sc1nc(-c3cc4cc(Cl)ccc4oc3=O)cn12 | ? | · | · | · | 1%[46.1 µM] | -7%
Cc1ccc(C)c(N2CCN(C(=O)C3CCCN(S(=O)(=O)c4ccc5c(c4)oc(=O)n5C)C3)CC2)c1 (stereo not given) | -27 | ? | · | · | ? | 16µM*
SMILES | HCMV inh | MARV entry inh | HCV inh | SARS PLpro yeast | LASV entry inh | FMDV antiviral
Cc1cc(C)c(C)c(S(=O)(=O)N2CCC(C(=O)N3CCN(c4ccc(F)cc4)CC3)CC2)c1C | -27 | ? | ? | · | -5% | -27%
CCOC(=O)Cc1c(C)nc2cc(-c3ccc(C(C)(C)C)cc3)nn2c1C | -9 | 16%[46.1 µM] | · | · | 11%[46.1 µM] | -12%
CCOc1cc(C=O)c(Br)cc1OC1CCCC1 | -62* | 0% | -26% | 1% | ? | -30%
CCC(CC)NC(=O)Nc1cccc(C)c1C | -37 | · | 2% | 0% | · | -6%
O=C(Nc1ccc(Br)cc1)c1cc(S(=O)(=O)NC2CCCC2)ccc1F | -35 | · | · | · | ? | 5%
CC(=O)c1sc(NC(=O)c2cc(-c3ccccc3)nn2-c2ccccc2)nc1C | -3 | ? | ? | -20% | ? | ?
Cc1cc(NC(=O)CCN2C(=O)c3ccccc3C2=O)no1 | 11 | 4% | 8% | 1% | 4% | -19%
C=C1C(=O)CC2=C1[C@](Cc1ccc(F)cc1)(C(=O)OC)N(C(=O)c1ccccc1)C2 | -9 | · | · | · | · | ?
Cc1ccccc1-c1noc(-c2ccc(N3CCN(C)CC3)c([N+](=O)[O-])c2)n1 | -75* | 22%[46.1 µM] | · | · | -2%[46.1 µM] | ?
Cc1ccc2[nH]c3c(NCc4ccco4)ncnc3c2c1 | -94* | 10µM* | 11µM* | -3% | -28% | -10%
COC(=O)/C=c1/sc2nc3ccccc3n2c1=O | 5 | 18% | 8% | 1% | ? | 2%
O=C(O)CC(CNS(=O)(=O)c1ccccc1)c1ccccc1 (stereo not given) | -75* | -1% | ? | 6% | · | -20%
COc1ccc(-c2c(C)nn3c(N4CCN(c5ccccc5)CC4)cc(C)nc23)cc1OC | ? | 5%[46.1 µM] | · | · | 0%[46.1 µM] | -17%
Cc1cccc(NC(=S)/N=C(\N)Nc2nc(C)c3ccccc3n2)c1 | ? | ? | 4µM* | ? | ? | -9%
O=C(CN(c1cccc(C(F)(F)F)c1)S(=O)(=O)c1ccc(Cl)c([N+](=O)[O-])c1)NCc1ccccc1Cl | 45 | ? | ? | -5% | ? | 40µM*
CCOc1nc(-c2ccc(C)cc2)ccc1-c1noc(COC)n1 | 30 | -4% | 10µM* | 0% | 2% | -4%
CN(C)S(=O)(=O)Oc1cccc(C(=O)Nc2cccc(Cl)c2)c1 | -29 | -24% | 8.9µM* | -4% | ? | -25%
CC(C)(C)NC(=O)c1cccc(NC(=O)c2ccc3c(c2)C(=O)N(C(C)(C)C)C3=O)c1 | 20 | ? | ? | 1% | ? | 25µM*
Cc1nc(-n2nc(C)c(CCC(C)C)c2C)sc1C(=O)Nc1ccc(Cl)cc1 | 46 | 11%[46.1 µM] | · | · | 33%[46.1 µM] | 23%
CC(=O)N1CCC2(CC1)CCN(c1ccccn1)CC2 | · | · | · | · | · | 2%
CCn1ccnc1CN(C)Cc1cn(-c2cccc(C)c2)nc1-c1cccc(F)c1 | -38 | · | 3.5µM* | -4% | · | 0%
CCCOc1ccc(Cl)cc1/C=C1/C(=O)ON=C1C | 8 | -15%[46.1 µM] | 0% | 0% | -4%[46.1 µM] | ?
O=C(/C=C/c1cccs1)c1cc(F)ccc1OC(=O)N1CCOCC1 | -16 | -13% | ? | · | -3% | 22µM*
